# Results filed as inconclusive are left out. Where a call stands in place of a potency, no number is given. Active and inactive are the calls of the source. Calls come from the whole dose curve; as a rule, active = well fitted curve in the direction sought with a large enough effect; inconclusive = small, poorly fitted or top-dose-only effect, or another doubt; inactive = no such curve, though single readings can be large or run the other way.
# Target: Metallo-beta-lactamase type 2 (Klebsiella pneumoniae) (UniProt C7C422)
# Sequence (C7C422 whole entry, looked up): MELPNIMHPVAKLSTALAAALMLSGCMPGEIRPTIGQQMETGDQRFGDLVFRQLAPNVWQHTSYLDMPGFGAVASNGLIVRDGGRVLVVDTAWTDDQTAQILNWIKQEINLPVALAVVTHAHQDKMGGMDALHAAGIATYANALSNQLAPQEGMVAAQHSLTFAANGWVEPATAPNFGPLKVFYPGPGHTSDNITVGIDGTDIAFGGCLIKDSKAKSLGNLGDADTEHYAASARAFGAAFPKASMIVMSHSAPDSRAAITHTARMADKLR
# Test: qHTS to identify inhibitors of the New Delhi Metallo-beta-lactamase (NDM): assay validation screen against the NCATS LOPAC Collection (AID 1794843);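 note: nitrocefin turnover by NDM-1 measured as 485 nm absorbance at plateau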
# Conditions: NDM-1 enzyme, nitrocefin hydrolysis, absorbance 485 nm; series mostly up to 38.4 µM
# In short: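 NDM-1 at 2 nM final in 50 mM HEPES pH 7.0, 1 uM ZnSO4, 0.01% Tween20, preincubated with LOPAC compounds pinned in DMSO; 50 uM nitrocefin (stock) added. Hydrolysis read as absorbance at 485 nm in the plateau phase.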
row,Structure (SMILES),Potency
1,Nc1nc2ccc(Cl)cc2c2nc(-c3ccco3)nn12,inactive
2,NCCNS(=O)(=O)c1cccc2c(Cl)cccc12,inactive
3,CC(=O)NNC(=O)N1Cc2ccccc2Oc2ccc(Cl)cc21,inactive
4,CC[N+](CC)(CC)CC(=O)Nc1c(C)cccc1C,inactive
5,C=CCNc1ncnc2ccc(Br)cc12,inactive
6,CC(=O)C(C)=O,inactive
7,N[C@@H](Cc1c[nH]c2ccccc12)C(=O)O,inactive
8,COc1cc([C@@H]2c3cc4c(cc3[C@H](O)C3COC(=O)[C@@H]32)OCO4)cc(OC)c1OC (stereo partly specified),inactive
9,CCCn1c(=O)c2[nH]c(-c3ccc(S(=O)(=O)O)cc3)nc2n(CCC)c1=O,inactive
10,O=C(O)CCC(=O)N1CCCC1C(=O)O (stereo unspecified),inactive
11,CCCCCCC(=O)OC1CC(C)(C)NC(C)(C)C1,inactive
12,c1ccc(C(NCCNC(c2ccccc2)c2ccccc2)c2ccccc2)cc1,inactive
13,OC[C@H]1O[C@@H](n2cnc3cncnc32)[C@H](O)[C@@H]1O,inactive
14,O=C(O)CCC/C=C\C[C@@H]1[C@@H](/C=C/[C@H](O)C2Cc3ccccc3C2)[C@@H](F)C[C@@H]1O,inactive
15,CN1CCCC1CCOC(C)(c1ccccc1)c1ccc(Cl)cc1 (stereo unspecified),inactive
16,CC1CNCCN1S(=O)(=O)c1cccc2cnccc12 (stereo unspecified),inactive

# Reference: PubChem BioAssay (NCATS)
